Data: PubChem BioAssay AID1851 (National Center for Advancing Translational Sciences (NCATS), 2009)
Where “and” joins values, the source holds several entries; their conditions need not be identical. Equal entries are not always repeated. Screen size: about 16,000 compounds; about 2,600 (16%) were called active. Not shown: some 20% with an inconclusive outcome. The list comes from a sample in which actives are over-represented; it also holds similar structures and randomly drawn compounds. A number with no mark means an inactive call. Calls follow the shape of the dose curve; as a rule, active = well fitted curve in the direction sought with a large enough effect; inconclusive = small, poorly fitted or top-dose-only effect, or effect the other way; inactive = no such curve, though single readings can be large or run the other way.

target: Cytochrome P450 2D6 (Homo sapiens) (UniProt P10635); assay: Cytochrome panel assay with activity outcomes; conditions: recombinant CYP, pro-luciferin dealkylation, luminescence, p450-cyp2d6; series mostly up to 57.1 µM; activity, negative = inhibition: at the top concentration
Sequence (P10635 whole entry, looked up): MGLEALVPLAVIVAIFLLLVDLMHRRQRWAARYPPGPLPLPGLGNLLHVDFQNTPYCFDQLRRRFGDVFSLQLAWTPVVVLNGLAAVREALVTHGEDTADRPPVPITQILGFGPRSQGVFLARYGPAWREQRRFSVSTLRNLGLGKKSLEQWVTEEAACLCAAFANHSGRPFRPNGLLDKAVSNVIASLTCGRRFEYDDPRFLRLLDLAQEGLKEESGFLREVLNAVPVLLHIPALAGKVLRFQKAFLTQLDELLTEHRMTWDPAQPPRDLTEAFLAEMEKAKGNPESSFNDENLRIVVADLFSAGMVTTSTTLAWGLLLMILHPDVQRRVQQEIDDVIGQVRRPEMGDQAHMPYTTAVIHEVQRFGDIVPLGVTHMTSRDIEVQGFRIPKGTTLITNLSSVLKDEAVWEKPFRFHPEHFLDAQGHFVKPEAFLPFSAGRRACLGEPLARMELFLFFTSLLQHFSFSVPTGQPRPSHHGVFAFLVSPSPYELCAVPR
% is scaled to controls: 0 for no effect and ±100 for the full control effect.

**Q.** Which “activity, negative = inhibition” value does the source give for `O=c1[nH]c(=O)n(CCc2ccc(F)cc2)c(O)c1C=NCCCN1CCOCC1` here?
**A.** The value was -11.6%.

**Q.** For `c1cc(N2CCCC3(CCNCC3)C2)ccn1`, which AC50 is on record?
**A.** Its AC50 is 10 µM (active).

**Q.** With `Cc1ccc(OP(=O)(Oc2ccc(C)cc2)N2C=Cc3ccccc3[C@H]2C#N)cc1` as the compound, how does the activity, negative = inhibition read?
**A.** Its activity, negative = inhibition is -6.26% [at 11.4 µM].

**Q.** How did the “activity, negative = inhibition” value turn out when `CNCCCc1ccccc1` was run?
**A.** The value was -18.3%.

**Q.** For `CCC1=C(C[C@H]2NCCc3ccccc32)C[C@@H]2c3cc(OC)c(OC)cc3CCN2C1`, which AC50 is on record?
**A.** The AC50 was 2.51 µM (active).

**Q.** With `CC(C)[C@@]1(NC(=O)[C@@H]2C[C@H]3c4cccc5[nH]cc(c45)C[C@@H]3N(C)C2)O[C@]2(O)[C@H]3CCCN3C(=O)CN2C1=O` as the compound, how does the “activity, negative = inhibition” value read?
**A.** The value was -18.7% [at 25.6 µM].

**Q.** For `O=C(c1cc2cc3ccc(Cl)cc3nc2o1)N1CCC2(CC1)OCCO2`, which “activity, negative = inhibition” value is on record?
**A.** Its value is -14.3%.

**Q.** For `CCN(CC)c1ccc(/C=C2/C(=O)NC(=O)N(CC3CCCO3)C2=O)cc1` (stereo not drawn), which “activity, negative = inhibition” value is on record?
**A.** Its value is -5.7%.

**Q.** With `CCC(=O)O[C@@](Cc1ccccc1)(c1ccccc1)[C@@H](C)CN(C)C` as the compound, how does the AC50 read?
**A.** Its AC50 is 7.94 µM (active).

**Q.** `CCOC(=O)c1cncn1[C@H](C)c1ccccc1` was tested. Which “activity, negative = inhibition” value did it give?
**A.** The value was -4.57%.

**Q.** For `CC[C@H](CO)NC(=O)[C@@H]1C=C2c3cccc4c3c(cn4C)C[C@@H]2N(C)C1`, which AC50 is on record?
**A.** The AC50 was 39.8 µM (active).

**Q.** `COc1ccn(C)c(=O)c1C#N` was tested. Which activity, negative = inhibition did it give?
**A.** Its activity, negative = inhibition is -5.47% [at 25.6 µM].

**Q.** With `CC(C)Oc1cc(-n2c(=S)[nH]c3ccccc3c2=O)c(Cl)cc1Cl` as the compound, how does the “activity, negative = inhibition” value read?
**A.** The value was -18.2%.

**Q.** `OC1(c2ccc(F)cc2)CCNC1` (stereo not drawn) was tested. Which “activity, negative = inhibition” value did it give?
**A.** The value was -4.2%.

**Q.** How did the “activity, negative = inhibition” value turn out when `CO[C@@H]1CC=C2CCN3CCC4=C(CC(=O)OC4)[C@]23C1` was run?
**A.** Its value is -6.15%.

**Q.** With `CCCCN1C(=O)/C(=C/c2ccc(N(C)C)cc2)C(=O)N(Cc2ccco2)C1=O` as the compound, how does the “activity, negative = inhibition” value read?
**A.** The value was 2.94%.

**Q.** `NP(N)(=O)NC(=O)c1ccc(F)cc1` was tested. Which “activity, negative = inhibition” value did it give?
**A.** Its value is 0.0851%.

**Q.** Which “activity, negative = inhibition” value does the source give for `C[C@@]12CC[C@H](O[C@@H]3O[C@H](CO)[C@@H](O)[C@H](O)[C@@H]3O)C[C@@H]1CC[C@H]1[C@H]2CC[C@@]2(C)[C@@H](C3=CCOC3=O)CC[C@]12O` here?
**A.** Its value is -0.449% [at 11.4 µM].

**Q.** How did the “activity, negative = inhibition” value turn out when `CC(=O)OCC1=C(C(=O)O)N2C(=O)[C@@H](N)[C@@H]2SC1` was run?
**A.** Its value is 5.59% [at 25.6 µM].

**Q.** With `O=[N+]([O-])c1cc(O)c(O)c([N+](=O)[O-])c1` as the compound, how does the “activity, negative = inhibition” value read?
**A.** The value was 5.33%.

**Q.** How did the AC50 turn out when `O=C(NC1CCCCC1)NC1CC2CCC(C1)N2Cc1nnnn1Cc1ccc2c(c1)OCO2` (stereo not drawn) was run?
**A.** The AC50 was 6.31 µM (active).

**Q.** `O=C1NC(=S)NC(=O)C1=Cc1cccc2cc3ccccc3cc12` was tested. Which activity, negative = inhibition did it give?
**A.** The activity, negative = inhibition was -0.164% [at 11.4 µM].

**Q.** How did the AC50 turn out when `Clc1cccc(N2CCNCC2)c1` was run?
**A.** The AC50 was 25.1 µM (active) and 3.98 µM (active).

**Q.** Which AC50 does the source give for `Fc1ccc(CCNCc2cccc(Cl)c2)cc1` here?
**A.** The AC50 was 0.794 µM (active).

**Q.** How did the AC50 turn out when `CS(=O)c1ccc(-c2nc(-c3ccc(F)cc3)c(-c3ccncc3)[nH]2)cc1` (stereo not drawn) was run?
**A.** Its AC50 is “inactive”.

**Q.** Which AC50 does the source give for `CC(C)N[C@@H](C)Cc1ccc(I)cc1` here?
**A.** Its AC50 is 0.1 µM (active).

**Q.** How did the “activity, negative = inhibition” value turn out when `CCCN(CCC)C(=O)Cc1c(-c2ccc(Cl)cc2)nc2c(Cl)cc(Cl)cn12` was run?
**A.** Its value is 2.68%.

**Q.** `NS(=O)(=O)C[C-]1C=C[CH]([Sb-]([Cl])([Cl])([Cl])([Cl])[Cl])C=C1.c1ccncc1` (stereo not drawn) was tested. Which activity, negative = inhibition did it give?
**A.** The activity, negative = inhibition was 7.69% [at 11.4 µM].

**Q.** How did the AC50 turn out when `O=C(Oc1ccccc1)N1CCC2(CCCN(Cc3nccs3)C2)CC1` was run?
**A.** Its AC50 is 5.01 µM (active).

**Q.** How did the AC50 turn out when `O=S1(=O)N(CCN2CC=C(c3c[nH]c4cc(F)ccc34)CC2)c2cccc3c2N1CCC3` was run?
**A.** Its AC50 is 0.2 µM (active).

**Q.** With `NCCP(=O)(O)O` as the compound, how does the “activity, negative = inhibition” value read?
**A.** Its value is 19.4% [at 11.4 µM].

**Q.** How did the “activity, negative = inhibition” value turn out when `CN1C(=O)C(=Cc2ccccc2Oc2ccc(Cl)c(F)c2)C(=O)N(C)C1=O` was run?
**A.** Its value is 16.1%.

**Q.** How did the “activity, negative = inhibition” value turn out when `CN(C)CCC(=O)[C@@]1(O)CC[C@H]2[C@H]3CC=C4C[C@@H](O)CC[C@]4(C)[C@H]3CC[C@]21C` was run?
**A.** Its value is -9.11% [at 11.4 µM].

**Q.** Which “activity, negative = inhibition” value does the source give for `C[C@]12CC[C@H]3c4ccc(O)cc4CC[C@@H]3[C@H]1CC[C@@H]2OP(=O)(O)O` here?
**A.** Its value is 11.2% [at 11.4 µM].

**Q.** `CCOP(=O)(OCC)C(NC(C)=O)C(Cl)(Cl)Cl` (stereo not drawn) was tested. Which “activity, negative = inhibition” value did it give?
**A.** The value was 2.71%.

**Q.** Which activity, negative = inhibition does the source give for `Nc1ccc(S(=O)(=O)c2ccc(NCN3C(=O)NC(=O)C(=O)C3=O)cc2)cc1` here?
**A.** The activity, negative = inhibition was 4.3% [at 11.4 µM].

**Q.** For `NC(N)=Nc1ccc2[nH]c3c(c2c1)C[C@]1(O)[C@@H]2Cc4ccc(O)c5c4[C@]1(CCN2CC1CC1)[C@@H]3O5`, which “activity, negative = inhibition” value is on record?
**A.** The value was 8.91%.

**Q.** `Cc1ccc(C(=O)C2C(=O)c3ccccc3C2=O)cc1` was tested. Which “activity, negative = inhibition” value did it give?
**A.** The value was 3%.

**Q.** How did the AC50 turn out when `O[C@@H]1[C@@H]2c3cc4c(cc3CN3CCC(=C[C@@H]1O)[C@H]23)OCO4` was run?
**A.** Its AC50 is 3.98 µM (active).

**Q.** How did the activity, negative = inhibition turn out when `CCC(=O)O[C@H]1CC[C@H]2[C@@H]3CCC4=CC(=O)CC[C@]4(C)[C@H]3CC[C@]12C` was run?
**A.** The activity, negative = inhibition was -8.4% [at 25.6 µM].

**Q.** How did the AC50 turn out when `CC[C@@H]1[C@@H]2C[C@H]3[C@H]4N(C)c5ccccc5[C@@]45C[C@@H]([C@@H]2[C@@H]5O)N3[C@H]1O` was run?
**A.** The AC50 was 3.98 µM (active).

**Q.** `c1cc(CCN2CCCCC2)ccn1` was tested. Which activity, negative = inhibition did it give?
**A.** The activity, negative = inhibition was -18.4% [at 11.4 µM].

**Q.** For `O=C1NC(=O)N(CCNc2ncc(C(F)(F)F)cc2Cl)C(=O)C1/C=N/OCc1c(F)cccc1Cl` (stereo not drawn), which “activity, negative = inhibition” value is on record?
**A.** Its value is -4.63%.

**Q.** How did the AC50 turn out when `NCCSC(c1ccccc1)c1ccccc1` was run?
**A.** Its AC50 is 0.794 µM (active).

**Q.** With `CC(C)CN1CCC2(CC1)CCN(S(C)(=O)=O)CC2` as the compound, how does the AC50 read?
**A.** Its AC50 is 0.794 µM (active).

**Q.** With `COc1ccc(C(=O)O[C@H]2CC[C@@]3(C)[C@H]4CC[C@H]5[C@]3(C[C@]3(O)[C@H]6CN7C[C@H](C)CC[C@H]7[C@](C)(O)[C@]6(O)[C@H](O)C[C@]53O)O[C@]24O)cc1OC` as the compound, how does the “activity, negative = inhibition” value read?
**A.** Its value is 13.4% [at 11.4 µM].

**Q.** How did the AC50 turn out when `c1ccc(N2CCCC3(CCNCC3)C2)cc1` was run?
**A.** The AC50 was 7.94 µM (active).

**Q.** With `NCC#Cc1ccccc1` as the compound, how does the “activity, negative = inhibition” value read?
**A.** Its value is -4.23%.

**Q.** With `O=S(=O)(O)/C(=C\c1ccccc1)c1ccccc1` (tested in a mixture with another compound) as the compound, how does the “activity, negative = inhibition” value read?
**A.** Its value is -7.27% [at 11.4 µM].

**Q.** For `C[C@@H](Cc1cccc(C(F)(F)F)c1)NCCCc1ccccc1`, which AC50 is on record?
**A.** Its AC50 is 0.0126 µM (active).

**Q.** With `C[C@@H](Cc1ccccc1)NCCC(c1ccccc1)c1ccccc1` as the compound, how does the AC50 read?
**A.** Its AC50 is 0.01 µM (active).

**Q.** With `NC(N)=NCCN=C(N)N` as the compound, how does the activity, negative = inhibition read?
**A.** The activity, negative = inhibition was -4.24% [at 11.4 µM].

**Q.** With `Nc1nc(N)c(N=Nc2ccc([As](=O)(O)O)cc2)c(=O)[nH]1` as the compound, how does the “activity, negative = inhibition” value read?
**A.** Its value is 13.1% [at 11.4 µM].

**Q.** With `C[C@]12CC[C@H]3c4ccc(O)cc4CC[C@@H]3[C@H]1CC[C@@H]2OC(=O)CCc1ccccc1` as the compound, how does the “activity, negative = inhibition” value read?
**A.** The value was -5.32% [at 11.4 µM].

**Q.** With `COc1cc2c(cc1OC)[C@@]13CCN4C=C5CCO[C@H]6CC(=O)N2[C@@H]1[C@@H]6[C@H]5C[C@H]43` as the compound, how does the activity, negative = inhibition read?
**A.** The activity, negative = inhibition was 9.01% [at 11.4 µM].

**Q.** With `CC(=O)OC1=CC2=CC[C@H]3[C@H]4CCC(=O)[C@@]4(C)CC(=O)[C@]3(S)[C@]2(C)CC1` as the compound, how does the activity, negative = inhibition read?
**A.** Its activity, negative = inhibition is 0.557% [at 11.4 µM].

**Q.** For `Cc1c(C(=O)c2ccc3ccccc3c2)c2cccc3c2n1[C@H](CN1CCOCC1)CO3`, which “activity, negative = inhibition” value is on record?
**A.** Its value is -4.76%.

**Q.** With `COc1ccccc1CN1CCCC2(CCN(C(=O)Oc3ccccc3)CC2)C1` as the compound, how does the AC50 read?
**A.** The AC50 was 3.98 µM (active).

**Q.** `CCCc1cc2c(n1CCO)C(C)C1CN(C(=O)c3ccccc3)C(C)(C(=O)OC)C21` (stereo not drawn) was tested. Which “activity, negative = inhibition” value did it give?
**A.** Its value is -9.47%.

**Q.** `O=C(CCCN1CCC2(CC1)C(=O)N(Cc1cccc(F)c1)CN2c1ccccc1)c1ccc(F)cc1` was tested. Which AC50 did it give?
**A.** The AC50 was 3.16 µM (active).

**Q.** For `CCN1CCN(Cc2cc(OC)c(OC)cc2[N+](=O)[O-])CC1`, which AC50 is on record?
**A.** Its AC50 is 6.31 µM (active).

**Q.** `O=C(Oc1ccccc1)N1CCC2(CC1)CN(Cc1ccncc1)C2` was tested. Which “activity, negative = inhibition” value did it give?
**A.** The value was -16.1%.

**Q.** How did the AC50 turn out when `COc1ccc(NC(=O)N2CC[C@@]3(CCCN(C(=O)Oc4ccccc4)C3)C2)cc1` was run?
**A.** The AC50 was 6.31 µM (active).
